High-throughput results as filed in PubChem.
SMN2 splice enh: qHTS Assay for Enhancers of SMN2 Splice Variant Expression | Potency, µM (series often up to 46.1 µM), most hits filed as activators | 210,000 compounds, 2.8% hits | HEK293 SMN2-luciferase splicing reporter, luminescence, 30-36 h | AID 1458, 2008; further: nearly all actives have a fitted effect of over 55% in size
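qHTS luciferase splicing reporter: luminescence rises when SMN2 exon 7 is included in transfected HEK293 cells. Compound exposure lasted 30-36 h at 37C, with 4.5 mM final sodium butyrate as control, followed by a ONE-Glo read.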
Rab9 prom act: qHTS Assay for Rab9 Promoter Activators | 320,000 compounds, 2.8% hits | Potency, µM (highest dose often 9.22 µM), usual class: activators | Huh7 Rab9 promoter-luciferase reporter, luminescence, 24 h; further: nearly all actives have a fitted effect of over 60% in size
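Promoter activation is measured as luciferase luminescence in Huh7 cells stably transfected with a Rab9 promoter–luciferase construct, following 24 h compound exposure at 37 °C and 10 min reagent incubation at ambient temperature.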
KinaseGlo FLuc: Counterscreen for Luciferase (Kinase-Glo TM) Inhibition | Luciferin 4-monooxygenase (Photuris pensylvanica), Q27757 | Kinase-Glo luciferase, ATP luminescence, 8 min | Potency, µM (series often up to 38.3 µM), actives largely listed as inhibitors | 200,000 compounds, 0.28% hits; further: nearly all actives have a fitted effect of over 60% in size
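Compounds were added to a substrate mix at pH 7.2 (50 mM imidazole, 10 uM ATP, within the enzyme's linear range), followed by Kinase-Glo detection reagent; luminescence was measured after 8 minutes at ambient temperature.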
FLuc counter: qHTS profiling assay for firefly luciferase inhibitor/activator using purifed enzyme and Km concentrations of substrates (counterscreen for miR-21 project). Luciferin 4-monooxygenase (Photinus pyralis), P08659. purified FLuc, Km substrates, luminescence inhibition. Potency, µM (titrated, usually from 57.5 µM), actives largely listed as inhibitors. 360,000 compounds, 6.9% hits. AID 588342, 2011; further: nearly all actives have a fitted effect of over 55% in size
Target sequence (P08659 whole entry, looked up): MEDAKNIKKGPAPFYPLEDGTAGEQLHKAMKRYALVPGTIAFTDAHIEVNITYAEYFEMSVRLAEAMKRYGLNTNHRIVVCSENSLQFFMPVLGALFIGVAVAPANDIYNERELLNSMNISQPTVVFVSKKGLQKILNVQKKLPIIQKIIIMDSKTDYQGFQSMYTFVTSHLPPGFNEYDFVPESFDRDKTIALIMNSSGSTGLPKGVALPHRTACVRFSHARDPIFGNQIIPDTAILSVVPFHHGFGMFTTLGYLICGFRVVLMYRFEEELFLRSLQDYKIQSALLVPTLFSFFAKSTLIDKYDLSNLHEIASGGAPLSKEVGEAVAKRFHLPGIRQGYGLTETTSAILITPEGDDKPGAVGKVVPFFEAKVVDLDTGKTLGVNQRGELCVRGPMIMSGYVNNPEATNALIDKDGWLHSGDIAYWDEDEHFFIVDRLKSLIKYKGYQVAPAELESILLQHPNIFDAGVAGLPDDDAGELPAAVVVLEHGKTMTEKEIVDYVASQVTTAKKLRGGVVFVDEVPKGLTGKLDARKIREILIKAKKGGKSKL
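Purified P. pyralis luciferase (10nM final) with 10uM D-luciferin and 10uM ATP (Km levels) in 50mM Tris acetate pH 7.5, 10mM Mg acetate, 0.01% Tween-20, 0.05% BSA; qHTS 6-point titration, ~60 µM downward; luminescence read.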
ELG1 genotox: qHTS screen for small molecules that induce genotoxicity in human embryonic kidney (HEK293T) cells expressing luciferase-tagged ELG1. 330,000 compounds, 1.3% hits. Potency, µM (series often up to 46 µM), most hits filed as activators. AID 504466, 2011. HEK293T ELG1-luciferase reporter, luminescence, 16 h; further: nearly all actives have a fitted effect of over 60% in size
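Luminescence read-out: rising ELG1-luciferase signal, reflecting elevated ELG1 protein under genetic stress, flags genotoxic compounds. Cells were treated for 16 hr at 37 °C before ONE-Glo detection.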
NPC1 promoter act: qHTS Assay for NPC1 Promoter Activators; 320,000 compounds, 2.4% hits; Huh7 NPC1 promoter luciferase reporter, 24 h; Potency, µM (top dose mostly 9.22 µM), most hits filed as activators; further: nearly all actives have a fitted effect of over 60% in size
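Compounds in DMSO were transferred onto Huh7 NPC1-luciferase reporter cells pre-incubated 2 h; after 24 h at 37 °C, Amplite reagent was dispensed and luminescence recorded 10 min later.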
Large screens that a line does not name were inactive. Compounds with a hit are over-represented: about 7.4% of the library has one in this group of screens. The call rests on the fitted dose curve; in most records, active means well fitted curve in the direction sought with a large enough effect; inconclusive means small, poorly fitted or top-dose-only effect, or another doubt; inactive means no such curve, though single readings can be large; an effect the other way counts as inactive or inconclusive.

Cc1cccc(OC(=O)c2ccc3nccnc3c2)c1	FLuc counter 15µM
O=[N+]([O-])c1ccccc1N/N=C/c1c[nH]c2ccccc12	SMN2 splice enh 12.6µM, FLuc counter 4.26µM, ELG1 genotox 4.11µM, NPC1 promoter act inconclusive
c1ccn2c(c1)nc1c2nc2ccccn21	FLuc counter 16.9µM, ELG1 genotox inconclusive, NPC1 promoter act inconclusive
CN(C(=O)c1ccco1)c1nnc(-c2ccc(F)cc2)s1	Rab9 prom act 3.2µM, FLuc counter 6.7µM, ELG1 genotox inconclusive, NPC1 promoter act 2.2µM (no result: SMN2 splice enh, KinaseGlo FLuc)
CN(C)c1ccc(/C=C/C(=O)c2c(O)c3ccccc3oc2=O)cc1	Rab9 prom act inconclusive, FLuc counter 21µM (no result: SMN2 splice enh, KinaseGlo FLuc)
CC(O)c1nc2ccccc2n1CCCOc1ccccc1 (configuration not stated)	FLuc counter inconclusive (no result: SMN2 splice enh, KinaseGlo FLuc)
N#CC1(NC(=O)COC(=O)c2nccnc2N)CCCCC1	none (no result: SMN2 splice enh, KinaseGlo FLuc)
CC(=O)Nc1ccc2c(c1)nc1n2CCN(C2CCCCC2)C1	SMN2 splice enh 13µM, Rab9 prom act 2µM, FLuc counter 24µM, ELG1 genotox inconclusive, NPC1 promoter act 3.5µM
OC1CCN(Cc2ccc(OCc3ccccc3)cc2)CC1	Rab9 prom act inconclusive, FLuc counter 11µM, ELG1 genotox inconclusive, NPC1 promoter act 2µM (no result: SMN2 splice enh, KinaseGlo FLuc)
CCN(C(C)=O)c1ccc(Oc2nc(OC)cc(OC)n2)cc1	none
COc1ccc(C(C)=O)cc1COC(=O)c1cnc(C)cn1	SMN2 splice enh 2.2µM
Cc1ccc(NC(=O)CSc2nnc(NC(=O)c3ccco3)s2)cc1	FLuc counter 21.3µM
O=[N+]([O-])c1ccc2c(c1)nc1n2CCN(C2CCCCC2)C1	SMN2 splice enh 14µM, Rab9 prom act 2.5µM, FLuc counter 15µM, ELG1 genotox inconclusive, NPC1 promoter act inconclusive
O=C(O)CN(c1ccccc1)S(=O)(=O)c1cc(C(F)(F)F)cc(C(F)(F)F)c1	FLuc counter inconclusive
CCOC(=O)N1CCN(CCC(=O)Nc2cccc(Cl)c2C)CC1	none (no result: SMN2 splice enh, KinaseGlo FLuc)
CCCN1C[C@H](CSC)C[C@H]2c3cccc4[nH]cc(c34)C[C@@H]21	none (no result: Rab9 prom act, FLuc counter, ELG1 genotox, NPC1 promoter act)
CC(C)CC1NC(=O)N(CC(=O)Nc2ccc(-c3ccccc3)cc2)C1=O (configuration not stated)	none (no result: SMN2 splice enh, KinaseGlo FLuc)
O=c1c(O)c(-c2ccccc2)oc2ccccc12	none (no result: Rab9 prom act, FLuc counter, ELG1 genotox, NPC1 promoter act)
O=c1c(Br)c(N2CCCC2)cnn1-c1ccccc1	SMN2 splice enh 11.2µM, Rab9 prom act 2µM, FLuc counter 21.3µM, ELG1 genotox inconclusive, NPC1 promoter act 3.98µM
CC(C)N(C(C)C)S(=O)(=O)c1ccc(N2CCc3ccccc3C2)nc1	Rab9 prom act 3.98µM, FLuc counter 13.5µM, ELG1 genotox inconclusive, NPC1 promoter act inconclusive (no result: SMN2 splice enh, KinaseGlo FLuc)
O=c1oc2ccc3ccccc3c2cc1-c1nnc(-c2ccccc2)o1	none
O=C(OCc1cc(=O)n2c(n1)sc1ccccc12)c1ccc(O)cc1	SMN2 splice enh 20µM, FLuc counter inconclusive, ELG1 genotox inconclusive
CCOC(=O)c1c(/N=C/c2ccc(OC)cc2O)sc2c1CCN(C)C2	FLuc counter inconclusive (no result: SMN2 splice enh, KinaseGlo FLuc)
CCOc1ccc2nc(NC(=O)CN3CCN(CC)CC3)sc2c1	none (no result: SMN2 splice enh, KinaseGlo FLuc)
Cc1cc(C)cc(NC(=O)COC(=O)c2n[nH]c3ccccc23)c1	Rab9 prom act inconclusive, FLuc counter inconclusive, NPC1 promoter act inconclusive
Cc1cc(C(=O)N(C)C)sc1-c1ccccc1	SMN2 splice enh 10µM, FLuc counter 21µM, ELG1 genotox inconclusive, NPC1 promoter act inconclusive
COc1ccccc1CNC(=O)c1cn(C)c2ccc(S(=O)(=O)N3CCCC3)cc2c1=O	none
c1ccc(CN2CCN(C3=Nc4cccc5cccc3c45)CC2)cc1	FLuc counter 10.7µM
Cc1c(NC(=O)c2cccc(NC(=O)COc3ccccc3C#N)c2)c(=O)n(-c2ccccc2)n1C	Rab9 prom act 3.98µM, FLuc counter 1.35µM, NPC1 promoter act 2.24µM (no result: SMN2 splice enh, KinaseGlo FLuc)
